# PubChem BioAssay (NCI)
# The panel holds about 83,000 compounds, 20% with a hit somewhere; the sample as a whole holds those more often.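 Cell lines were cultured in 96-well plates, exposed to a single compound concentration, and assessed for percent growth 48 hours later.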 The source made the active and inactive calls.
# Test system: NCI-H460 lung
# Experiment: NCI-60 one-dose screen, 48 h (100 = growth as untreated, 0 = no growth, -100 = all killed)
# Settings: 10 µM unless noted
# Method: Growth inhibition of the NCI-H460 human Non-Small Cell Lung tumor cell line is measured as a screen for anti-cancer activity. Cells are grown in 96 well plates and exposed to the test compound for 48 hours. Compounds are tested at a single concentration, which is 10^-5 M for most compounds. The reported endpoint is percent growth (GI% or GIPRCNT), where numbers from 0 - 100% represent growth inhibition, and numbers from -100% - 0 represent cell death. For example, a value of 40 represents 60% growth inhibition. A value of 0 means no net growth occurred over the course of the experiment. A value of -40 indicates 40% of cells at the beginning of the experiment died by the end of the experiment. A value of -100 means all cells are dead at the end of the experiment.
# NCI-60 Human Tumor Cell Lines Screen was performed using the standard one-dose NCI protocol, which is described in more detail at https://dtp.cancer.gov/discovery_development/nci-60/default.htm.
# Compounds with GIPRCNT values below 10 were considered active. Activity score was based on GIPRCNT using the following formula: […]
# Score is 0 for GIPRCNT values of 100 or above, 50 for GIPRCNT values of 0, and 100 for GIPRCNT values of -100.
row,Structure (SMILES),growth
1,COc1ccc(S(=O)(=O)NCCCNc2nccc(-c3c(-c4cccc(N)c4)nc4sccn34)n2)cc1,97.1% (inactive)
2,CC/C(Cc1ccccc1)=C(\c1ccc(OCCN2CCCC2)cc1)c1ccc(OC(C)=O)cc1,42.9% (inactive)
3,ClC1=C2NC=NC2n2c(nnc2-c2ccc(Cl)cc2)N1 (stereo not given),106% (inactive)
4,CCNS(=O)(=O)c1ncnc2nc[nH]c12,104% (inactive)
5,CCOC(=O)CC(=O)c1c(C)cc(C)cc1C,105% (inactive)
6,NCc1cn2cc(Cl)sc2n1,103% (inactive)
7,NC1=CC(=O)C(=O)c2ccccc21,106% (inactive)
8,O=C(Nc1ccc(Oc2ccc(F)cc2)c(Cl)c1)c1cccnc1,97% (inactive)
9,O=C1CCc2c(sc3[nH]c(=S)n(Cc4ccccc4)c(=O)c23)C1,3.94% (active)
10,NC(=S)N/N=C/c1ccc(OCc2ccccc2)cc1,86.7% (inactive)
11,COc1ccc(/C=C/C(=O)c2c(O)c(C)c(O)c3c2OC2=CC(O)=C(C(C)=O)C(=O)[C@]23C)cc1,1.69% (active)
12,C=C1CCC2C3(C)COC(C)(C)OC3CCC2(C)C1C/C=C1/C(=O)OCC1OC(C)=O (stereo not given),95.4% (inactive)
13,O=C1Nc2ccccc2C12CC(c1ccccc1)=NN2 (stereo not given),33.2% (inactive)
14,CCN(CC)CC(O)CNc1c2ccc([N+](=O)[O-])cc2nc2cc(OC)c(OC)cc12 (stereo not given),-49.6% (active)
15,CNc1nc(C)c(-c2nc(Nc3cccc(S(N)(=O)=O)c3)ncc2F)s1,4.4% (active)
16,CC1(C)CC(=O)C(c2c(-c3ccccc3)[nH]c3[nH]c(=S)[nH]c(=O)c23)=C(O)C1,117% (inactive)
17,Nc1ccc(N2CCOCC2)cc1,104% (inactive)
18,O=C1Nc2ccccc2C12CC(c1ccc(Cl)cc1)=NN2 (stereo not given),97.9% (inactive)
19,Cc1ccc(Nc2c(C(N)=O)cnc3ccc(-c4csc(N)n4)cc23)cc1,100% (inactive)
20,COc1cc2c(cc1O)CCc1cc(O)cc(OC)c1-2,93.8% (inactive)

row,Structure (SMILES),growth
1,COc1cc(/C=N\NC(=O)CN2CCN(c3cc4c(cc3F)c(=O)c(C(=O)N/N=C/c3ccc(O)c(OC)c3)cn4C3CC3)CC2)ccc1O,67% (inactive)
2,N#Cc1ccc(NC(=O)Nc2ccc(Cc3ccc(NC(=O)Nc4ccc(C#N)cc4)cc3)cc2)cc1,17.2% (inactive)
3,CCN(CC)Cc1cc(Nc2c3ccc(Cl)cc3nc3c(C)cccc23)ccc1O,-78.1% (active)
4,O=C1C=CC(=O)c2c1nc1n2CCCC1,24.6% (inactive)
5,CCN(CC)c1ccc(/C=C/C2=[N+](C)c3ccccc3C2(C)C)cc1,3.05% (active)
6,Clc1cccc(Nc2nc(Nc3cnc4ccccc4c3)c3[nH]cnc3n2)c1,61.1% (inactive)
7,CC1=C(NCCN2CCCC2)C(=O)c2c(OCc3ccc(F)c(Cl)c3)cccc2C1=O,57.7% (inactive)
8,CC/C(=C(\c1ccc(O)cc1)c1ccc(OCCN(C)CCN(C)C(=O)CCCCC(=O)c2c(C)[nH]c(/C=C3\N=C(c4ccc[nH]4)C=C3OC)c2C)cc1)c1ccccc1,76.8% (inactive)
9,CC(C)(C)c1nn(-c2ccccc2)c2c1CC1(CN2Cc2ccc3c(c2)OCO3)C(=O)c2ccccc2C1=O,112% (inactive)
10,CC#CC#Cc1cccc(=O)o1,83.5% (inactive)
11,CC[C@]12C=CCN3CC[C@@]4(c5ccc(OC)cc5N(C)[C@H]4[C@@](O)(C(=O)OC)[C@@H]1OC(=O)CCC(=O)N[C@@H](Cc1c[nH]c4ccccc14)C(=O)OC)[C@@H]32,96.6% (inactive)
12,O=[N+]([O-])c1cccc(-c2nc3sccn3c2-c2ccnc(NCCCNS(=O)(=O)c3ccc(Br)cc3)n2)c1,66.7% (inactive)
13,C=C1CCC2C3(C)COC(c4ccc(OC)cc4Br)OC3CCC2(C)C1/C=C/C1=CCOC1=O (stereo not given),65% (inactive)
14,CCN(CC)c1ccc(CNc2cc(C)nc3ccc(OC)cc23)cc1,-39.4% (active)
15,CCCCNC(=O)NS(=O)(=O)c1ccc(N2N=C(c3cc(C)ccc3C)CC2c2cc(OC)c(OC)c(OC)c2)cc1 (stereo not given),57.5% (inactive)
16,CCC(c1ccc(O)cc1)C(CC)c1ccc(O)c(F)c1 (stereo not given),98.9% (inactive)
17,CN1CCN(Cc2ccc(NC(=O)c3cncc(C#Cc4cnc(N)c5cccnc45)c3)cc2C(F)(F)F)CC1,7.81% (active)
18,COc1ccc2nc3cc(Cl)ccc3c(N3CCN(c4nccc(Nc5ccccc5)n4)CC3)c2c1,67.4% (inactive)
19,CC1=N/C(=C\c2cccc(Br)c2)C(=O)O1,106% (inactive)
20,COc1ccccc1-c1ccc2c(N)c(C(=O)c3ccc4c(c3)OCO4)sc2n1,60.2% (inactive)
